Screening results: PubChem, National Center for Advancing Translational Sciences (NCATS)
A selection: hits, their analogues and other compounds. The true share with any hit is near 15%.
SARS PLP yeast = qHTS of Yeast-based Assay for SARS-CoV PLP | S. cerevisiae expressing SARS-CoV PLpro, growth rescue | Potency, µM (series often up to 32.9 µM), inactives show top-dose activity, positive = growth rescue, most hits filed as activators | hit rate 0.19% among 330,000; calls by dose curve; note: potency is the fitted concentration of half-maximal effect; 0% is about no effect; nearly all actives have a fitted effect of over 55% in size
HCMV antiviral = qHTS Assay for inhibitors of the human cytomegalovirus (HCMV); HFF cells, HCMV-luciferase reporter, 72 h; stronger effect = lower value; activity change, negative = inhibition, % at 57.5 µM; hit rate 4.5% among 410,000; AID 1259415, 2018; in the data active = activity change below about -60%; inconclusive = no clear call, values can overlap the other calls; inactive = above about -39%; note: % is set by controls: 0 for no effect and ±100 for the full control effect
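Two compound doses tested in HFFs infected with HCMV-luciferase, MOI 1 PFU/cell, 72 h at 37C. Lysate luminescence read with OneGlo; data normalized against buffer-only and 10uM Salinomycin inhibitor controls.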
Pf growth 96h = Primary qHTS for delayed death inhibitors of the malarial parasite plastid, 96 hour incubation | P. falciparum luciferase reporter growth, 96 h | Potency, µM (series often up to 28.7 µM), for inactives: top-dose activity change, negative = inhibition, actives largely listed as inhibitors | hit rate 6.9% among 320,000 | AID 504834, 2011; note: potency is the fitted concentration of half-maximal effect; % is set by controls: 0 for no effect and ±100 for the full control effect
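Two-generation exposure (96 h) targets delayed-death phenotype. Reporter parasites carrying integrated firefly luciferase, in red cells at 2% hematocrit and 0.05% parasitemia final, kept at 37 C, 5% CO2; luminescence loss indicates inhibition.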
HCV inh = qHTS Assay for Inhibitors of Hepatitis C Virus (HCV); AID 651820, 2012; Potency, µM (highest dose often 41.8 µM), for the others: at the top dose activity change, negative = inhibition, hits mostly inhibitors; hit rate 3.4% among 340,000; Huh7.5.1 HCVcc-Cre infection, luciferase reporter, 44 h; note: potency is the fitted concentration of half-maximal effect; % is set by controls: 0 for no effect and ±100 for the full control effect
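Luciferase read-out (15 sec integration) after a 15 min room-temperature substrate step quantifies HCVcc-Cre infection. Cells, 1,000 per well, had compound added 4 h post-plating, then virus at ~0.5 moi, and were cultured 44 h.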
Sm TGR block = qHTS Assay for the Inhibitors of Schistosoma Mansoni Peroxiredoxins | Schistosoma mansoni thioredoxin glutathione reductase (TGR), Q962Y6 | purified TGR, DTNB reduction, TNB absorbance 405 nm | Potency, µM (top dose mostly 114 µM), for the others: top-dose activity change, negative = inhibition, usual class: inhibitors | hit rate 3% among 360,000; note: potency is the fitted concentration of half-maximal effect; % is set by controls: 0 for no effect and ±100 for the full control effect; nearly all actives have a fitted effect of over 60% in size
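Kinetic colorimetric format: TGR-catalysed, NADPH-driven DTNB reduction monitored via TNB absorbance. Enzyme dispensed at 20 nM; compound exposure 15 min at room temperature before reaction start.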
Pf growth 48h = Primary qHTS for delayed death inhibitors of the malarial parasite plastid, 48 hour incubation. Potency, µM (series often up to 28.7 µM), without a hit: at the top dose activity change, negative = inhibition, actives largely listed as inhibitors. AID 504832, 2011. hit rate 5.9% among 310,000. P. falciparum luciferase growth in erythrocytes, 48 h; note: potency is the fitted concentration of half-maximal effect; % is set by controls: 0 for no effect and ±100 for the full control effect
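Cell-based growth assay: transgenic P. falciparum expressing firefly luciferase, cultured in red cells within RPMI 1640 containing 0.5% w/v Albumax, 24 mM bicarbonate and gentamycin. A drop in luciferase activity indicates inhibition.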
* marks the source's active call; other numbers are inactive results; ? = inconclusive; . = no result shown; + = active, no number; ! = not confirmed by another sample. Unless noted, calls come from the whole dose curve; as a rule, active = well fitted curve in the direction sought with a large enough effect; inconclusive = small, poorly fitted or top-dose-only effect, or another doubt; inactive = no such curve, though single readings can be large; an effect the other way counts as inactive or inconclusive.

SMILES	SARS PLP yeast	HCMV antiviral	Pf growth 96h	HCV inh	Sm TGR block	Pf growth 48h
CCn1c(SCC(=O)N2CCCc3ccccc32)nc2ccccc2c1=O	-6%	?	77%	5µM*	7%	?
CCOC(=O)c1c(-c2ccccc2)oc2ccc(O)c(CN3CCCC3)c12	4%	-62*	1µM*	-24%	8%	1.9µM*
Cc1ccccc1NC1=C/C(=N\S(=O)(=O)c2ccc(C(=O)O)cc2)c2ccccc2C1=O	-5%	29	?	?	?	2.6µM*
N=C(N)c1ccc(/C=C/c2ccc(C(=N)N)cc2O)cc1	-1%	-35	0.076µM*	24%	-18%	1.1µM*
CCCc1cc(C(=O)Nc2ccc(C(=O)c3ccc(F)cc3)cc2)n(C)n1	-14%	.	?	10µM*	-7%	?
Cc1cccc(Nc2cc3[nH]c(-c4ccccc4)cc3cn2)c1	.	-22	.	.	.	.
Nc1nc(C(=O)N2CCOCC2)nn1S(=O)(=O)c1ccc(Cl)cc1	-1%	17	23%	-10%	0%	6%
NS(=O)(=O)c1ccc(N=Cc2c(O)n(C3CCCCC3)c(=O)n(C3CCCCC3)c2=O)cc1	-15%	-29	-18%	?	16%	-24%
CC(C)Cc1ccc(C(=O)NCCOc2ccccc2)o1	-3%	21	36%	6%	-3%	202%
CCCN1C(=O)/C(=C/c2ccncc2)SC1=S	-39%	-22	114%	2%	6%	5%
CC1=C(C(=O)N(C(C)C)C(C)C)CC(CC(=O)NCc2cccs2)C(=O)N1Cc1ccccc1 (stereo not given)	.	-7	.	.	.	.
COc1ccc(NC(=O)c2ccc(C(=O)c3ccccc3)o2)cc1	3%	17	36%	-6%	0%	7.4µM*
COc1ccc(OC)c(NC(=O)CSc2ccc3nnc(-c4cccnc4)n3n2)c1	-1%	19	12µM*	24%	6%	?
CSCCC(C(=O)Nc1c(C)cccc1C)n1c(COc2ccc(C)cc2)nc2ccccc21 (stereo not given)	.	4	.	.	.	.
C/C(=N\Nc1cc(-c2ccccc2)nc(-c2ccc(Br)cc2)n1)c1cccc(N)c1	.	19	.	.	.	.
Cc1ccc(C)c(-c2cc(C(=O)Nc3sc(C)c(C)c3C(N)=O)c3ccccc3n2)c1	-4%	-33	10µM*	11µM*	12%	?
OC(c1ccccc1)(c1nc(-c2ccc3ccccc3c2)cs1)C(F)(F)F (stereo not given)	.	-83*	.	.	.	.
CCn1c(-c2ccco2)nc2ccccc21	-17%	42	-4%	5%	32µM*	65%
COc1ccc(N2CCN(C(CNC(=O)C(=O)NCCCN(C)C)c3cccnc3)CC2)cc1 (stereo not given)	.	7	.	.	4%	.
Brc1cccc(-c2nc3ccc(Br)cn3c2Cc2ccccc2)c1	.	-3	.	.	.	.
CC(=O)Nc1ccc2c(c1)C(C)(C)C(C)N2C (stereo not given)	-1%	?	10µM*	-20%	-1%	-8%
Cn1cnc(S(=O)(=O)Nc2ccc(OC(F)(F)F)cc2)c1	3%	8	?	-4%	1%	?
O=C(Nc1ccc(Cl)cc1)c1nc[nH]c1C(=O)NCc1ccccc1	-3%	-74*	?	?	2%	-20%
COc1ccc(CNc2ncnc3cc(Cl)ccc23)cc1OC	-1%	-70*	6%	?	1%	11%
O=C1c2cccc3c(N4CCCCC4)ccc(c23)C(=O)N1c1cccc(O)c1	0%	-84*	10%	?	.	?
SMILES	SARS PLP yeast	HCMV antiviral	Pf growth 96h	HCV inh	Sm TGR block	Pf growth 48h
O=C(Nc1ccc2oc(-c3cccnc3)nc2c1)c1ccc(-c2ccccc2OC(F)(F)F)o1	.	-31	.	.	?	.
Cc1c(C(=O)Nc2ccc(F)cc2)oc2ccc(S(=O)(=O)N3CCCCCC3)cc12	.	-31	.	.	-3%	.
COc1cc(C2C(C#N)=C(N)Oc3cc(C)n(Cc4ccccn4)c(=O)c32)cc2c1OCO2 (stereo not given)	-2%	.	-4%	.	-17%	-11%
Fc1ccc(Nc2nc(N3CCOCC3)nc(N3CCOCC3)n2)cc1	-4%	0	13µM*	-29%	-2%	-14%
COCC1CCCN(C(=O)c2cc(COc3cccc4cccnc34)on2)C1 (stereo not given)	0%	18	?	?	1%	-19%
CN(C)S(=O)(=O)c1cccc(COc2ccccc2C(=O)Nc2ccccc2)c1	-6%	-27	9.3µM*	?	-12%	10µM*
CCOc1ccc(OCc2ccc(C(=O)NN=Cc3ccc[nH]3)cc2)cc1	-4%	+	.	0.56µM*	.	.
NC(N)=NC(N)=Nc1ccc2ccccc2c1	0%	-69*	?	?	-1%	?
Cc1csc(NC(=O)c2cccc(S(=O)(=O)N3CCCCC3)c2)n1	-1%	36	?	-1%	5%	?
CCCCNc1c(-c2ccc(OC)c(SC(C)CC)c2)nc2ccc(C)cn12 (stereo not given)	-3%	-63*!	.	?	.	.
COc1cc2c(cc1OC)C(COc1ccccc1OC)N(C(=O)c1ccc(S(=O)(=O)N3CCCC3)cc1)CC2 (stereo not given)	.	-9	.	.	37%	.
O=C1Nc2cc(Cl)cnc2N2CCCC12 (stereo not given)	-12%	2	4.1µM*	?	?	-25%
CCOCCSc1nc2c(c(-c3cccs3)c1C#N)CC/C2=C/c1cccs1	-3%	-12	0%	?	45µM*	-3%
Cc1nnc(SCc2nnc(-c3ccc(Cl)cc3)o2)n1-c1ccccc1	-6%	7	.	1%	8%	?
Cc1ccc(C(=O)NC(=S)NCc2cccnc2)cc1C	14%	?	9.3µM*	-3%	50µM*	?
O=C1c2ccccc2C(c2nnnn2-c2ccc3c(c2)OCCO3)N1Cc1cccs1 (stereo not given)	.	-11	.	.	.	.
CCO[C@H]1OC(C(=O)N2CCN(Cc3ccc4c(c3)OCO4)CC2)=C[C@@H](c2cn(C(C)=O)c3ccccc23)[C@@H]1CCCO	1%	2	7.4µM*	?	-9%	1µM*
CC(C)Oc1ccc(S(=O)(=O)N2CCOCC2)cc1NC(=O)CSC(=S)N1CCCC1	.	-34	.	.	.	.
COC(=O)[C@@]1(Sc2ccc(C)cc2)CC(=O)N[C@@H]1c1ccc(Br)cc1	.	-27	.	.	.	.
